We go through 38 compounds from PubChem BioAssay (NCI).

About 83,000 compounds went through this panel and 20% of them were active in at least one assay; those are over-represented in the sample as a whole.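 Single-dose data. Exposure time 48 hours. Values below 10 considered active.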 Unmarked numbers belong to inactive results. Active and inactive are the calls of the source.

The test system of the test is NCI/ADR-RES ovarian. The test is described as follows: NCI-60 one-dose screen, 48 h (100 = growth as untreated, 0 = no growth, -100 = all killed). The following applies: 10 µM unless noted.
With `CCC(=O)Nc1ccc(-c2nc(-c3cccc(O)c3)c(-c3ccnc(Br)c3)[nH]2)cc1`, the growth was 96.5%.
As for `NC(=O)c1c(NC(=O)c2cccc(OC(F)(F)F)c2)sc2c1CCC(=O)C2`, the growth is 57.5%.
In the case of `COc1cc(C2=NN(C(C)=O)C(c3ccc(N4CCOCC4)cc3)C2)cc(OC)c1OC` (stereo not drawn), the growth was 99.5%.
On to `CCC(=O)Nc1cc(Nc2cc(NC3CC3)n3ncc(C#N)c3n2)ccc1C`, for which the growth was 44.2%.
Take `O=C(CSc1ccc(-c2nc3ccccc3[nH]2)cn1)N1CCN(c2ccccc2F)CC1`: the growth was 29%.
`NCCN1CCN(c2nc(-c3ccccc3)nc3nc(-c4ccccc4)oc23)CC1`: the growth is -45.3% (active).
As to `CCN(CC)Cc1c(-c2cccc(OC(F)(F)F)c2)[nH]c2ccc(N3CCCC3)cc2c1=O`, the growth was 92.5%.
Regarding `C#C[C@]1(O)CC[C@H]2[C@@H]3CC=C4c5sc(-c6ccc(OC)cc6)nc5CC[C@]4(C)[C@H]3CC[C@@]21C`, the growth is 83.8%.
With `C#C[C@]1(O)CC[C@H]2[C@@H]3CC=C4c5sc(Nc6cc(OC)ccc6OC)nc5CC[C@]4(C)[C@H]3CC[C@@]21C`, the growth was 55.6%.
Take `O=C(Nc1cccc(-c2nc(-c3ccc(NC(=O)c4cccnc4)cc3Cl)no2)c1)Nc1ccc(NC(=O)C2CC2)c(C(F)(F)F)c1`: the growth is 64.1%.
Turning to `O=C(Nc1ccc(-c2nc(-c3cccc(O)c3)c(-c3ccnc(Br)c3)[nH]2)cc1)c1ccccc1`, the growth is 57.6%.
With `COc1ccccc1N1CCN(C2=NN=C(c3cccc(Cl)c3)c3ccccc3C2)CC1` the figure was 10.7%.
As to `O=C(NNc1nc2cc(F)c(F)cc2n2cccc12)c1ncccn1`, the growth is 10.1%.
As to `O=C(CN1C(=O)CSC1=O)Nc1ccc(C(=O)/C=C/c2cc3ccccc3nc2Cl)cc1`, the growth was 89.5%.
With `O=C(C[n+]1ccnc2ccccc21)c1ccc(O)c(O)c1`, the growth is 57.2%.
In the case of `Cn1ccnc1C(=O)/C=C/c1ccc(C(=O)Nc2ccc(NC(=O)CCNC(=O)c3csc(Br)n3)cc2)cc1`, the growth was 60.9%.
`COc1ccc(Oc2ccc(C3CC(c4cc(OC)c(OC)c(OC)c4)=NN3C(C)=O)cc2)cc1` (stereo not drawn): the growth is 19.8%.
`O=C1/C(=C/c2ccccc2[N+](=O)[O-])Oc2ccc(O)cc21`: the growth is 49%.
With `O=c1c2ccccc2nc(COc2ccccc2)n1/N=C/C=C/c1ccccc1` the figure was 91.8%; with `C#C[C@]1(O)CC[C@H]2[C@@H]3CC=C4c5sc(C6CC6)nc5CC[C@]4(C)[C@H]3CC[C@@]21C`, 84.6%.
As to `Cc1ccc(S(=O)(=O)N/N=C/c2cn(-c3ccc(F)cc3)nc2-c2ccc(S(C)(=O)=O)cc2)cc1`, the growth is 106%.
For the compound `C#C[C@]1(O)CC[C@H]2[C@@H]3CC=C4c5sc(-c6ccccn6)nc5CC[C@]4(C)[C@H]3CC[C@@]21C`, the growth was 89.8%.
With `CCOC(=O)c1c(NC(=O)c2cccc(C(F)(F)F)c2)sc2c(CN3CCN(C)CC3)c(O)ccc12` the figure was -38.2% (active); with `CCOC(=O)Nc1ccc(-c2nc(-c3cccc(O)c3)c(-c3ccnc(Br)c3)[nH]2)cc1`, 63.5%.
As to `COc1ccc(NS(=O)(=O)c2ccc(-c3cnc(C4CC4)o3)cc2)cc1Cl`, the growth is 18.6%.
With `O=S(=O)(Nc1ccc(I)c(Cl)c1)c1ccc(-c2cnc(C3CC3)o2)cc1` the figure was 14.6%; with `O=S(=O)(Nc1ccc2c(c1)OC(F)(F)O2)c1ccc(-c2cnc(C3CC3)o2)cc1`, 24.7%; with `O=C(CN1CCN(c2cc(=O)n(-c3ccccc3)c3ccccc23)CC1)Nc1ccc([N+](=O)[O-])cc1`, 91.1%.
With `CN(c1ccc(Cl)cc1)S(=O)(=O)c1ccc(-c2cnc(C3CC3)o2)cc1`, the growth was 13.6%.
As to `O=C(/C=C/c1cn(-c2ccccc2)nc1-c1ccc(Cl)cc1)c1cc2ccccc2oc1=O`, the growth is 71.9%.
In the case of `O=C1C[C@@H](c2ccccc2)Oc2c(Cc3ccccc3O)c(O)c(Cc3cc(Cc4cc(Cc5ccccc5O)ccc4O)ccc3O)c(O)c21`, the growth was 106%.
In the case of `CCC(CC)N1C(=O)/C(=c2\sc3n(c2=O)C2C(NN=3)N(CC)C(=O)N2CC)c2ccccc21` (stereo not drawn), the growth was 11%.
With `COC(=O)Nc1ccc(-c2nc(-c3cccc(O)c3)c(-c3ccnc(Br)c3)[nH]2)cc1` the figure was 76.1%.
Consider `CC(=O)Nc1ccc(NC(=O)Nc2cccc(-c3nc(-c4ccc(NC(=O)c5cccs5)cc4Cl)no3)c2)cc1C(F)(F)F`, for which the growth was 55.5%.
The result for `O=S(=O)(Nc1cc(Cl)cc(Cl)c1)c1ccc(-c2cnc(C3CC3)o2)cc1` reads 18.8%.
Consider `CC(=O)Nc1ccc(NC(=O)Nc2cccc(-c3nc(-c4ccc(NC(=O)c5cccnc5)cc4Cl)no3)c2)cc1C(F)(F)F`, for which the growth was 69.2%.
For the compound `O=C(Nc1cccc(-c2nc(-c3ccc(NC(=O)c4cccs4)cc3Cl)no2)c1)Nc1ccc(NC(=O)C2CC2)c(C(F)(F)F)c1`, the growth is 45.5%.
Consider `CN1C(=O)N(C)C2Nn3c(s/c(=C\c4ccccn4)c3=O)=NC21` (stereo not drawn), for which the growth was 103%.
